According to PubChem BioAssay AID652098 (National Center for Advancing Translational Sciences (NCATS), 2013):
Activity calls are given as the source filed them.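 How the source made its calls: active means glucosylsphingosine level at or below 0.14 pmol/ug; inactive means the rest.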

assay: Extended Characterization of Activators of N370S glucocerebrosidase as a Potential Chaperone Treatment of Gaucher Disease: Glucosylsphingosine in Macrophages; conditions: Gaucher patient macrophages, glucosylsphingosine LC-MS/MS; active compounds read low
From the text: Glucocerebrosidase (GCase) catalyzes the hydrolysis of beta-glucocerebroside (GC) to glucose and ceramide in lysosomes. Mutations in the glucocerebrosidase gene result in Gaucher disease, an autosomal recessive lysosomal storage disorder. Many of the mutations encountered in patients with Gaucher disease are missense alterations that may cause misfolding, decreased stability and/or mistrafficking of this lysosomal protein. […] These inhibitors include iminosugar analogs and other inhibitors that were discovered as part of previous work. However, the enhancement of enzyme activity by the chaperone action of an enzyme inhibitor must be balanced against the direct inhibition of the enzyme. […] In this extended characterization of our probe, we have further characterized the activity of probes in relevant models of Gaucher disease. This assay attempts to quantitate glucosylsphingosine in patient-derived macrophages following compound incubation. NIH Chemical Genomics Center [NCGC] NIH Molecular Libraries Probe Production Centers Network [MLPCN] MLPCN Grant: MH086442 Assay Submitter (PI): Ellen Sidransky, NHGRI
Glucosylsphingosine was measured by liquid chromatography-tandem mass spectrometry as previously described by Tropak et al. Chembiochem 2008, 9, 2650-2662.

**Q.** With `C#Cc1ccc(NC(=O)c2cnn3c(C)cc(C)nc23)cc1` as the molecule, how does the glucosylsphingosine level read?
**A.** The glucosylsphingosine level was 0.135 pmol/µg (active).
